Reference: PubChem BioAssay (Tox21)
Activity calls are given as the source filed them. Calls follow the shape of the full dose curve.

molecular target: Muscarinic acetylcholine receptor M1 (Homo sapiens) (UniProt P11229); assay: Cholinergic receptor muscarinic 1 (CHRM1) small molecule agonists, cell-based qHTS assay (AID 1963589); settings: CHRM1-CHO cells, agonist mode, calcium flux fluorescence; series mostly up to 76.8 µM; activation: at the top concentration; also: nearly all actives have a fitted effect of over 35% in size
From the text: National Center for Advancing Translational Sciences [NCATS]
Division of Preclinical Innovation [DPI]
U.S. Environmental Protection Agency [EPA]
National Institutes of Environmental Health Sciences [NIEHS]
National Toxicology Program [NTP]
U.S. Food and Drug Administration [FDA]
The CHRM1 is a muscarinic receptor. This receptor plays a crucial role in learning and memory processes and has long been identified as a promising therapeutic target for the improvement of cognitive decline in Alzheimer's disease (AD). The CHRM1-CHO cell line stably expressing human muscarinic acetylcholine receptor M1 (CHRM1) can be used for screening agonists and antagonists of interactions between CHRM1 and its ligands. The CHRM1-CHO Calcium Flux Assay is a homogeneous fluorescence-based assay for detecting the intracellular calcium level using FDSS kinetic plate reader system.
CHRM1-CHO cells were dispensed at 1000 cells/3uL/well in 1536-well black-clear bottom plates using a Multidrop Dispenser. After the assay plates were incubated at a 37 C/5% CO2 incubator for 18 h, 3 uL of Dye Loading Buffer was transferred to the assay plate by a Flying Reagent Dispenser. The assay plates were incubated at 37 C for 1h. For agonist mode, 23 nL of compounds dissolved in DMSO, positive controls or DMSO only was transferred to the assay plate by a pin tool. […] Each test compound was measured at 15 concentrations in three independent runs.
% is scaled to controls: 0 for no effect and ±100 for the full control effect.

Muscarinic acetylcholine receptor M1 (Homo sapiens), sequence (P11229 whole entry, looked up): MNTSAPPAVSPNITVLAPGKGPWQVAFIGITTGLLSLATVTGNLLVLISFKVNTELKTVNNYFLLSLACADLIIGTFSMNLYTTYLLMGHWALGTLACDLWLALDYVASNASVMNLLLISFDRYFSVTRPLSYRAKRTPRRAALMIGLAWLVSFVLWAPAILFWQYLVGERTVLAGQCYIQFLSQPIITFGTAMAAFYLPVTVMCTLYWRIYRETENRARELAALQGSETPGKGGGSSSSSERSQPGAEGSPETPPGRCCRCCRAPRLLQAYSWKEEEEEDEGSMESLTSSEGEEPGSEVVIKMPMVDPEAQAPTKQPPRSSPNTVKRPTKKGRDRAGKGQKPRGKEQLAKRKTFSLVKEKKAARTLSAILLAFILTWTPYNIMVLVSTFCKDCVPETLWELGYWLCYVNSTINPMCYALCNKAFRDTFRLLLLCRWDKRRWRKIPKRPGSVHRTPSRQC

Row | SMILES | activation
1 | Cn1cccc1 | -0.244% (inactive)
2 | O=C(O)c1c(O)c(-c2ccccc2)nc2ccccc12 | -0.555% [at 35.3 µM] (inactive)
3 | COc1ccc(NS(=O)(=O)c2ccc(N)cc2)nn1 | -0.378% [at 35.3 µM] (inactive)
4 | CC(C)=CCC/C(C)=C\C#N | 0.0597% (inactive)
5 | CCn1nc(Cc2ccccc2)cc1C1CCN(C[C@H]2C[C@H](N(C)[C@@H](C(=O)O)C(C)C)C[C@@H]2c2cccc(F)c2)CC1 | -0.803% (inactive)
6 | O=[N+]([O-])c1cccc(S(=O)(=O)NCCNS(=O)(=O)c2cccc([N+](=O)[O-])c2)c1 | 0.371% [at 35.3 µM] (inactive)
7 | C#CC(C)N(C)C(=O)Nc1ccc(Cl)cc1 (stereo not given) | -1.11% (inactive)
8 | O=C(C1CCCCC1)N1CC(=O)N2CCCc3ccccc3C2C1 (stereo not given) | 0.0488% [at 35.3 µM] (inactive)
9 | CCCCN1CCCC1C(=O)Nc1c(C)cc(C)cc1C (stereo not given) | 1.88% [at 35.3 µM] (inactive)
10 | O=[N+]([O-])c1cccc(I)c1 | -0.969% (inactive)
11 | CCNC(=O)N1CCN(CCCC(c2ccc(F)cc2)c2ccc(F)cc2)CC1 | 0.415% [at 35.3 µM] (inactive)
12 | CN(C)CCCOc1nn(Cc2ccccc2)c2ccccc12 | -0.156% [at 35.3 µM] (inactive)
13 | CCCCCCCCCCCCN(CCO)CCO | 10.6% (inactive)
14 | c1ccc(-c2nn[nH]n2)cc1 | 0.177% (inactive)
15 | CC(C)(O)c1ccccc1 | -0.0104% (inactive)
16 | COc1ccc(OC)c(OC)c1 | 0.255% (inactive)
17 | CCNC(=O)NCCCOc1cccc(CN2CCCCC2)c1 | -0.16% [at 35.3 µM] (inactive)
18 | CCN(CC)C(=O)N(CC)CC | -0.308% (inactive)
19 | CO[C@H]1O[C@H](CO)[C@@H](O)[C@H](O)[C@H]1O | -0.0984% (inactive)
20 | CN1CCN(Cc2cc(-c3ccc4[nH]c(=O)oc4c3)co2)[C@@H](c2ccc(F)cc2)C1 | 1.74% (inactive)

Row | SMILES | activation
21 | c1ccc(C(O[C@H]2CCCN(CCc3ccc4c(c3)OCO4)C2)c2ccccc2)cc1 | 1.92% [at 35.3 µM] (inactive)
22 | Nc1ccc(C(=O)NCC(=O)O)cc1 | -7.8% [at 35.3 µM] (inactive)
23 | C1COC(NC(C2CC2)C2CC2)=N1 | -0.32% [at 35.3 µM] (inactive)
24 | CC(C(=O)O)c1ccc(C(=O)c2ccccc2)s1 (stereo not given) | -1.16% [at 35.3 µM] (inactive)
25 | Nc1cc(Cl)c(O)c(Cl)c1 | -0.105% (inactive)
26 | COc1cc(C(=O)OC(COCCC(C)C)CN2CCOCC2)cc(OC)c1OC (stereo not given) | 9.54% [at 35.3 µM] (inactive)
27 | O=C1OC(OC(=O)c2cccnc2Nc2cccc(C(F)(F)F)c2)c2ccccc21 (stereo not given) | 2.62% [at 35.3 µM] (inactive)
28 | CCCC(=O)C(=O)O | -1.46% (inactive)
29 | O=C(O)/C=C/c1ccc(/C=C/C(=O)O)cc1 | 0.0624% [at 35.3 µM] (inactive)
30 | COc1cccc(O)c1 | -0.296% (inactive)
31 | CCCCOCCOC(=O)c1cccnc1 | -0.147% [at 35.3 µM] (inactive)
32 | CCCCCCCCOc1ccc(C(=O)O)cc1 | 2.23% (inactive)
33 | CC(C)Oc1ccccc1O | -0.0693% (inactive)
34 | O=C(O)c1ccccc1Cl | -0.426% (inactive)
35 | CCOC(=O)c1ccccc1O | 8.79% [at 35.3 µM] (inactive)
36 | NC(=O)CC[C@@H](N)C(=O)O | -0.0014% [at 35.3 µM] (inactive)
37 | C=CCOc1c(Br)cc(C(C)(C)c2cc(Br)c(OCC=C)c(Br)c2)cc1Br | -0.0903% [at 35.3 µM] (inactive)
38 | O=Cc1ccccc1[N+](=O)[O-] | -0.0694% (inactive)
39 | C/C(=N\[Si](C)(C)C)O[Si](C)(C)C | 0.122% (inactive)
40 | O=C(O)CCCc1ccccc1 | 0.102% [at 35.3 µM] (inactive)
